From the supplement of paper PMC9694430
Several values for one entry are separate records, joined by “and”; a condition that tells them apart may be missing. Equal entries are not always repeated. Structures can show the parent of a compound that is named as a salt.

Test system: LOC_OS02G07810-cb001
Assay: thermal shift delta Tm vs DMSO control; higher = stronger stabilization (binding)
Settings: 12.5 µM; protein concentration 2 µM
Outline: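 Rice kinase domain constructs were expressed in E. coli, purified, and tested by differential scanning fluorimetry with compound added in DMSO. Each well of a 96-well plate held 19.5 μl of 2 μM kinase in 100 mM potassium phosphate pH 7.5, 150 mM NaCl, 10% glycerol and 5 × SYPRO Orange, and fluorescence was read from 25°C to 95°C at 0.05°C/s. The melting temperature shift is the mean of triplicates, taken against protein with DMSO alone after Boltzmann fitting.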

Going from COc1cc(Nc2ncc(F)c(Nc3ccc4c(n3)NC(=O)C(C)(C)O4)n2)cc(OC)c1OC to COc1cc2ncnc(Nc3ccc(O)c(Br)c3)c2cc1OC, the “thermal shift delta Tm” value rises from 0.41 °C to 0.81 °C.

Compared with Cc1ccc(-n2nc(C(C)(C)C)cc2NC(=O)Nc2ccc(OCCN3CCOCC3)c3ccccc23)cc1 [Doramapimod (BIRB 796)], COC(=O)c1ccc2c(c1)NC(=O)/C2=C(\Nc1ccc(N(C)C(=O)CN2CCN(C)CC2)cc1)c1ccccc1 [Nintedanib (BIBF 1120)] is lower in “thermal shift delta Tm” value: 0.89 °C for the first, 0.27 °C for the second.

Going from CC#CC(=O)N1CC[C@@H](n2c(=O)n(-c3ccc(Oc4ccccc4)cc3)c3c(N)ncnc32)C1 [ONO-4059 (GS-4059) hydrochloride] to CC#CC(=O)N1CCC[C@H]1c1nc(-c2ccc(C(=O)Nc3ccccn3)cc2)c2c(N)nccn12 [Acalabrutinib (ACP-196)], the “thermal shift delta Tm” value falls from 0.05 °C to 0.04 °C.

Compared with O=C(NC[C@H](O)CO)c1ccncc1Nc1ccc(I)cc1F, O=C(Nc1ccccc1C(=O)NC1CCCCNC1=O)c1cc2ccccc2s1 (configuration not stated) is lower in “thermal shift delta Tm” value: 0.72 °C for the first, 0.51 °C for the second.

Going from CO[C@H]1C[C@@H]2CC[C@@H](C)[C@@](O)(O2)C(=O)C(=O)N2CCCC[C@H]2C(=O)O[C@H]([C@H](C)C[C@@H]2CC[C@@H](O)[C@H](OC)C2)CC(=O)[C@H](C)/C=C(\C)[C@@H](O)[C@@H](OC)C(=O)[C@H](C)C[C@H](C)/C=C/C=C/C=C/1C [Rapamycin (Sirolimus)] to CNC(=O)c1cc(Oc2ccc3nc(N[C@@H]4CCCC[C@H]4O)sc3c2)ccn1, the “thermal shift delta Tm” value rises from 0.45 °C to 0.97 °C.

Going from COc1c(C)c(C(=O)c2ccc(N)c(C(=O)O)c2)n2ccccc12 to Cc1ccc(NC(=O)c2cccc(N(C)C)c2)cc1NC(=O)c1ccc(O)cc1, the “thermal shift delta Tm” value rises from 0.92 °C to 1.54 °C.

Going from CC(C)CC(=O)Nc1n[nH]c2c1CN(C(=O)C1CCN(C)CC1)C2(C)C to CCNC(=O)Nc1ccc(-c2nc(N3CCOC[C@@H]3C)c3c(n2)C(C)(C)S(=O)(=O)C3)cc1, the “thermal shift delta Tm” value falls from 1.09 °C to -0.58 °C.

Compared with CCN(CC)CCCC(C)Nc1nc(C)cc(Nc2ccc3nc(C)cc(N)c3c2)n1 (configuration not stated), COC(=O)N[C@@H](C)CNc1nccc(-c2cn(C(C)C)nc2-c2cc(Cl)cc(NS(C)(=O)=O)c2F)n1 [Encorafenib (LGX818)] is higher in “thermal shift delta Tm” value: -0.06 °C for the first, 0.09 °C for the second.

First: Cc1cc(NC(=O)c2cccc(NC(=O)/C=C/CN(C)C)c2)ccc1Nc1nccc(-c2cccnc2)n1
Second: CN(C)C/C=C/C(=O)Nc1ccc(C(=O)Nc2cccc(Nc3ncc(Cl)c(-c4c[nH]c5ccccc45)n3)c2)cc1
The “thermal shift delta Tm” value of the first is higher: 1.46 °C for the first, 1.36 °C for the second.

Going from COc1cc2ncnc(Nc3cccc(Cl)c3F)c2cc1OC(=O)N1CCN(C)C[C@H]1C to COc1cc2nccc(Oc3ccc(NC(=O)C4(C(=O)Nc5ccc(F)cc5)CC4)cc3)c2cc1OC [Cabozantinib malate (XL184)], the “thermal shift delta Tm” value rises from 0.42 °C to 1.09 °C.

Going from Cc1ccc(C(=O)Nc2ccc(Oc3cc4cnn(C)c4cc3-c3cn[nH]c3)c(F)c2)c(=O)n1-c1ccc(F)cc1 to Nc1nccc(Oc2ccc(NC(=O)c3c[nH]cc(-c4ccc(F)cc4)c3=O)cc2F)c1Cl, the “thermal shift delta Tm” value rises from 1.19 °C to 1.41 °C.

First: Nc1ncccc1-c1nc2ccc(-c3ccccc3)nc2n1-c1ccc(C2(N)CCC2)cc1 [Miransertib (ARQ 092) HCl]
Second: Oc1cccc(-c2nc(N3CCOCC3)c3oc4ncccc4c3n2)c1
The “thermal shift delta Tm” value of the first is lower: -1.04 °C for the first, 0.91 °C for the second.

First: Cc1cc(C(C)Nc2ccccc2)c2nc(N3CCOCC3)cc(=O)n2c1 (configuration not stated)
Second: N#Cc1cccc(-c2c[nH]c3ncnc(N4CCOCC4)c23)c1
The “thermal shift delta Tm” value of the first is lower: 0.27 °C for the first, 0.61 °C for the second.

First: COc1ccc(C(=O)Nc2sc3c(c2C(N)=O)CCCC3)cc1OC
Second: Cc1nc(NC(=O)N2CCC[C@H]2C(N)=O)sc1-c1ccnc(C(C)(C)C(F)(F)F)c1 [Alpelisib (BYL719)]
The “thermal shift delta Tm” value of the first is higher: 1.01 °C for the first, 0.62 °C for the second.

Compared with CN1C(=O)[C@@H](NC(=O)c2n[nH]c(Cc3ccccc3)n2)COc2ccccc21, Cc1cc(C)c(/C=C2\C(=O)Nc3ccccc32)[nH]1 [Semaxanib (SU5416)] is higher in “thermal shift delta Tm” value: -0.03 °C for the first, 1.03 °C for the second.

Compared with COc1cc2c(c(OC)c1OC)-c1c(cc3c(c1OC)OCO3)CC(C)C(C)C2 (configuration not stated) [Schisandrin B (Sch B)], CN(C)CCOc1ccc(-c2nc(-c3ccncc3)c(-c3ccc4c(c3)CC/C4=N\O)[nH]2)cc1 is higher in “thermal shift delta Tm” value: 0.64 °C for the first, 1.2 °C for the second.

Cc1ccc2nc(NCCN)c3ncc(C)n3c2c1 and CNc1nc(Nc2cn(C(C)(C)C#N)nc2C)ncc1C(F)(F)F are the same in “thermal shift delta Tm” value: 0.4 °C for the first, 0.4 °C for the second.

Going from O=C(Nc1c[nH]nc1-c1nc2ccc(CN3CCOCC3)cc2[nH]1)NC1CC1 to N#Cc1ccc(-c2c(-c3ncn[nH]3)sc(N3CCOCC3)c2C#N)c(F)c1, the “thermal shift delta Tm” value rises from 0.64 °C to 0.75 °C.

In the case of C[C@@H]1CCN(C(=O)CC#N)C[C@@H]1N(C)c1ncnc2[nH]ccc12, the “thermal shift delta Tm” value is reported as 0.22 °C and 0.98 °C.
